In PubChem BioAssay (Tox21):
Records with an inconclusive call do not appear. Calls of active or inactive are those of the source. Unless noted, calls come from the whole dose curve.

Experiments:
[1] = Nuclear factor erythroid 2-related factor 2/antioxidant responsive element (Nrf2/ARE) small molecule agonists: qHTS cell viability counter screen in human keratinocytes (AID 1919968; active = well fitted curve in the direction sought with a large enough effect in the repeat runs; an effect the other way counts as inactive or inconclusive; note: nearly all actives have a fitted effect of over 55% in size; note: potency is the fitted concentration of half-maximal effect)
Method in brief: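 Stably transfected HaCaT (KeratinoSens), 1,500/well. Test agents in DMSO were applied for 23 h, 37 C/5% CO2. CellTiter-Fluor was incubated 1 h before the fluorescence read.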

[2] = Nuclear factor erythroid 2-related factor 2/antioxidant responsive element (Nrf2/ARE) small molecule agonists: luciferase reporter gene qHTS assay in human keratinocytes (AID 1919969); note: nearly all actives have a fitted effect of over 35% in size
[3] = target: Gonadotropin-releasing hormone receptor (Homo sapiens) (UniProt P30968); experiment: Human gonadotropin-releasing hormone receptor (GnRHR) small molecule agonists, calcium flux assay in GnRHR-HEK293 cells (AID 1920063); note: nearly all actives have a fitted effect of over 35% in size
Gonadotropin-releasing hormone receptor (Homo sapiens), sequence (P30968 whole entry, looked up): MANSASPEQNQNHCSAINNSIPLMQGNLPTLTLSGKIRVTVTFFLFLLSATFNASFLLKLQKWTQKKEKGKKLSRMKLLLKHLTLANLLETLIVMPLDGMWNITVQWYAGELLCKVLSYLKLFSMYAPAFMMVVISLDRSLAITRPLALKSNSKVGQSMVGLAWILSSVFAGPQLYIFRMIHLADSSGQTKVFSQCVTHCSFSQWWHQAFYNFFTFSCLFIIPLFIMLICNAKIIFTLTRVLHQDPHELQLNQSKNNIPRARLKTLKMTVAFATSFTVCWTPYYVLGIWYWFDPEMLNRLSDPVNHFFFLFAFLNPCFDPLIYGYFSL
Method in brief: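 Stable human GnRHR HEK293 line. 18 h plating, then calcium dye for 1 h at 37 C. Agonist-mode compound addition from DMSO stocks; fluorescence monitored 3 min.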

[4] = target: KiSS-1 receptor (Homo sapiens) (UniProt Q969F8); experiment: Human kisspeptin (KISS1R) small molecule agonists, calcium flux assay in KISS1R-HEK293 cells (AID 1920064; active = well fitted curve in the direction sought with a large enough effect in the repeat runs; an effect the other way counts as inactive or inconclusive)
KiSS-1 receptor (Homo sapiens), sequence (Q969F8 whole entry, looked up): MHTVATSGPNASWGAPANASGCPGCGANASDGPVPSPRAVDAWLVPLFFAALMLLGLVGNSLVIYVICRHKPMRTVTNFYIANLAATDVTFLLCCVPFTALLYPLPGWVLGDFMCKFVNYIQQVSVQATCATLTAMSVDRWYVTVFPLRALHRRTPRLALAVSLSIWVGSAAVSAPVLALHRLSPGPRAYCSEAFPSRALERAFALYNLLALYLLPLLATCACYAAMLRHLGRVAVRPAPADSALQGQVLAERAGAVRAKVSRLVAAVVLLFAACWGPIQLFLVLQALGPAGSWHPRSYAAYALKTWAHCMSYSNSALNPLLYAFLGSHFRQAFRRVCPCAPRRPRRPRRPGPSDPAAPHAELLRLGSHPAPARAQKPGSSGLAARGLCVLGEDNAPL
Method in brief: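 After overnight (18 h) culture at 37 C/5% CO2, human KISS1R-HEK293 cells received calcium dye for 1 h, then test compound; emission at 540 nm (excitation 480 nm) was tracked for 3 min.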

[5] = G protein-coupled receptor (GPCR) small molecule agonists, calcium flux assay: HEK293 wild type cell line counter screen (AID 1920065)
Method in brief: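 Following 18 h incubation at 37 C/5% CO2, plates got calcium dye for 1 h; compounds, ATP or DMSO were then pinned in and fluorescence followed kinetically (480/540 nm).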

[6] = p53 small molecule agonists, cell-based qHTS assay with human liver microsomes (AID 1963577);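 note: p53 response element beta-lactamase reporter cells with liver microsomes plus NADPH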
Method in brief: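 In this qHTS, p53 response-element beta-lactamase cells receive test compound together with a microsome/NADPH activating system (0.5 mg/mL final each) and are incubated 16 h at 37 C before LiveBLAzer fluorescence detection.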

[7] = p53 small molecule agonists, cell-based qHTS assay with rat liver microsomes: qHTS cell viability counter screen (AID 1963580); note: nearly all actives have a fitted effect of over 45% in size
Method in brief: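 Cytotoxicity counter screen: intracellular ATP read by CellTiter-Glo luminescence in the p53 reporter wells. HCT-116 p53RE-bla cells were treated for 16 h at 37 C alongside rat liver microsomes and NADPH, each 0.5 mg/mL final.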

[8] = p53 small molecule agonists, cell-based qHTS assay: qHTS cell viability counter screen (AID 1963581); note: nearly all actives have a fitted effect of over 45% in size
Method in brief: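 qHTS counter screen: 16 h compound exposure at 37 C of p53RE-bla HCT-116 cells (4,000 per well, seeded 5 h prior), cell viability by ATP luminescence.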

[9] = p53 small molecule agonists, cell-based qHTS assay (AID 1963582; active = well fitted activation curve with a large enough effect in the signal ratio in the repeat runs, not every such curve was filed as active; the % refers to the signal ratio)
Method in brief: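 Measured: fluorescence from cleaved LiveBLAzer substrate. System: p53RE-bla cells, 16 h compound treatment at 37 C, 2 h substrate step at room temperature.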

[10] = target: 5-hydroxytryptamine receptor 2A (Homo sapiens) (UniProt P28223); experiment: 5-hydroxytryptamine receptor 2A (HTR2A) small molecule antagonists, cell-based qHTS assay (AID 1963586); note: nearly all actives have a fitted effect of over 45% in size
5-hydroxytryptamine receptor 2A (Homo sapiens), sequence (P28223 whole entry, looked up): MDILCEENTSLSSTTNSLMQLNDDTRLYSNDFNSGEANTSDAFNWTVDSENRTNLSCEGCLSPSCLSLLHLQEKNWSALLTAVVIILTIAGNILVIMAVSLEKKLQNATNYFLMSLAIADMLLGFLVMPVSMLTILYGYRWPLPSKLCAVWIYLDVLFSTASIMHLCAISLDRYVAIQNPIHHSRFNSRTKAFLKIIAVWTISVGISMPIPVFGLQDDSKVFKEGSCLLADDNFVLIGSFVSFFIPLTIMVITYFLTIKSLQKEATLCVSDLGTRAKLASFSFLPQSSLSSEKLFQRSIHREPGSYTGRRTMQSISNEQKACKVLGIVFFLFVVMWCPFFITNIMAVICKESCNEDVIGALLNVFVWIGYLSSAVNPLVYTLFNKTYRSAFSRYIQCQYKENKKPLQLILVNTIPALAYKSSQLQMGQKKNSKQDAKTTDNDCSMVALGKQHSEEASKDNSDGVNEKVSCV
Method in brief: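 CHO cells stably expressing human HTR2A were plated for 18 h at 37 C, then loaded with calcium dye for 1 h. Compounds were preincubated 5 min at room temperature before DOI (4 nM solution) was added. Kinetic fluorescence was read for 3 min.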

[11] = target: Muscarinic acetylcholine receptor M1 (Homo sapiens) (UniProt P11229); experiment: Cholinergic receptor muscarinic 1 (CHRM1) small molecule antagonists, cell-based qHTS assay (AID 1963588); note: nearly all actives have a fitted effect of over 40% in size; note: potency is the fitted concentration of half-maximal effect
Muscarinic acetylcholine receptor M1 (Homo sapiens), sequence (P11229 whole entry, looked up): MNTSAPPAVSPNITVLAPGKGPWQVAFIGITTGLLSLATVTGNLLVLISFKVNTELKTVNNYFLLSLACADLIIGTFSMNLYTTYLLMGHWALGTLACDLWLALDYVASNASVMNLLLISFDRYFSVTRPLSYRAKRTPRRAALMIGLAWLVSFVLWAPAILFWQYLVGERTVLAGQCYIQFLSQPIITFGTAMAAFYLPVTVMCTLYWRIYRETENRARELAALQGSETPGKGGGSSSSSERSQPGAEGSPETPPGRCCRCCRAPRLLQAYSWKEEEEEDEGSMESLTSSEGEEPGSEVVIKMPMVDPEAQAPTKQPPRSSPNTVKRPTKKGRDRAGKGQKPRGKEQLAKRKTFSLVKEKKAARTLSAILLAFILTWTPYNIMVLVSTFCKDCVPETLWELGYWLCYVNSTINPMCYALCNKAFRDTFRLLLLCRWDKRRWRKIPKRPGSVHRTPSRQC
Method in brief: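 Compounds were tested at 15 concentrations in three independent runs. Dye-loaded CHRM1-CHO cells were exposed 5 min at room temperature before stimulation by acetylcholine added at 50nM. Intracellular calcium was read kinetically on FDSS for 3 min.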

[12] = cAMP Responsive Elements (CRE) small molecule agonists, cell-based qHTS assay (AID 1963590)
Method in brief: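 Test agents in DMSO were incubated 3 h at 37 C/5% CO2 with CRE-bla HEK 293T cells seeded 18 h earlier; LiveBLAzer B/G FRET substrate was added and read after 2 h at room temperature.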

[13] = cAMP Responsive Elements (CRE) small molecule antagonists, cell-based qHTS assay (AID 1963591; active = well fitted inhibition curve with a large enough effect in the signal ratio in the repeat runs, not every such curve was filed as active; the % refers to the signal ratio)
Method in brief: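 Reporter line CRE-bla HEK 293T in dialyzed-FBS DMEM; cells preincubated 18 h, treated 3 h with compound plus NKH477 (0.25 uM final); LiveBLAzer FRET, 2 h RT.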

[14] = target: D(2) dopamine receptor (Homo sapiens) (UniProt P14416); experiment: Dopamine D2 receptor (DRD2) small molecule agonists, cell-based qHTS assay (AID 1963594); note: nearly all actives have a fitted effect of over 35% in size
D(2) dopamine receptor (Homo sapiens), sequence (P14416 whole entry, looked up): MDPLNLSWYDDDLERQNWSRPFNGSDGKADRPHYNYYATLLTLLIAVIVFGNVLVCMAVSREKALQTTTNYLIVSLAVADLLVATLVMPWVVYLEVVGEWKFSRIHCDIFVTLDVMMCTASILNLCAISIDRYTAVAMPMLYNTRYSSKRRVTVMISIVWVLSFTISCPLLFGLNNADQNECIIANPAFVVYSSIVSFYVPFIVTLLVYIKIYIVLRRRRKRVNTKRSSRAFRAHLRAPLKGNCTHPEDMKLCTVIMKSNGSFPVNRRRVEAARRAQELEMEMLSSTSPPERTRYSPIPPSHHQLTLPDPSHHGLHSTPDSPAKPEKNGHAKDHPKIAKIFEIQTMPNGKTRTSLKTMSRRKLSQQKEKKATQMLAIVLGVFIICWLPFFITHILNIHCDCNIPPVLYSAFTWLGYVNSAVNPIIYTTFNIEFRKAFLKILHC
Method in brief: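 cAMP accumulation in DRD2-HEK293 cells measured by HTRF after 1 h detection; compounds added 10 min before NKH477 (200nM […]) forskolin-analogue stimulation, 30 min at room temperature, with Ro20-1724 present at 0.1 mM final.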

[15] = target: D(2) dopamine receptor (Homo sapiens) (UniProt P14416); experiment: Dopamine D2 receptor (DRD2) small molecule antagonists, cell-based qHTS assay (AID 1963595; active = well fitted inhibition curve with a large enough effect in the signal ratio in the repeat runs, with a control signal flat; the % refers to the signal ratio)
Method in brief: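 Readout: HTRF cAMP, cAMP-d2 competing with cellular cAMP for anti-cAMP cryptate, read after 1 h. Cells: DRD2-HEK293. Conditions: 0.1 mM Ro20-1724, 12 nM quinpirole, 200 nM NKH477, 30 min RT.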

[16] = p53 small molecule agonists, cell-based qHTS assay with rat liver microsomes (AID 1963578)
Method in brief: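 Agonist mode in p53RE-bla reporter cells, with compounds co-incubated 16 h at 37 C alongside 0.5 mg/mL rat liver microsomes and 0.5 mg/mL NADPH (final), followed by a 2 h LiveBLAzer detection step.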

[17] = p53 small molecule agonists, cell-based qHTS assay with human liver microsomes: qHTS cell viability counter screen (AID 1963579); note: nearly all actives have a fitted effect of over 45% in size
Method in brief: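 Metabolically activated exposure: compounds, human liver microsomes and NADPH (0.5 mg/mL final apiece) were added to p53RE-bla cells seeded 5 h earlier, left 16 h at 37 C, and then assessed for viability by CellTiter-Glo luminescence.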

[18] = target: 5-hydroxytryptamine receptor 2A (Homo sapiens) (UniProt P28223); experiment: 5-hydroxytryptamine receptor 2A (HTR2A) small molecule agonists, cell-based qHTS assay (AID 1963587); note: nearly all actives have a fitted effect of over 30% in size
Method in brief: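 Kinetic calcium-flux fluorescence (2 min, 1 sec intervals) after compound addition in agonist mode. HTR2A-CHO cells were cultured 18 h, then dye-loaded 1 h at 37 C.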

[19] = target: Muscarinic acetylcholine receptor M1 (Homo sapiens) (UniProt P11229); experiment: Cholinergic receptor muscarinic 1 (CHRM1) small molecule agonists, cell-based qHTS assay (AID 1963589); note: nearly all actives have a fitted effect of over 35% in size
Method in brief: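 Kinetic fluorescence (1 s intervals) of calcium-sensitive dye in human M1 CHO cells after compound addition; cells pre-incubated 18 h at 37 C/5% CO2 and dye-loaded 1 h.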

[20] = target: Beta-2 adrenergic receptor (Homo sapiens) (UniProt P07550); experiment: Adrenergic beta2 receptor (ADRB2) small molecule antagonists, cell-based qHTS assay (AID 1963592); note: series mostly up to about 92 µM; nearly all actives have a fitted effect of over 50% in size
Beta-2 adrenergic receptor (Homo sapiens), sequence (P07550 whole entry, looked up): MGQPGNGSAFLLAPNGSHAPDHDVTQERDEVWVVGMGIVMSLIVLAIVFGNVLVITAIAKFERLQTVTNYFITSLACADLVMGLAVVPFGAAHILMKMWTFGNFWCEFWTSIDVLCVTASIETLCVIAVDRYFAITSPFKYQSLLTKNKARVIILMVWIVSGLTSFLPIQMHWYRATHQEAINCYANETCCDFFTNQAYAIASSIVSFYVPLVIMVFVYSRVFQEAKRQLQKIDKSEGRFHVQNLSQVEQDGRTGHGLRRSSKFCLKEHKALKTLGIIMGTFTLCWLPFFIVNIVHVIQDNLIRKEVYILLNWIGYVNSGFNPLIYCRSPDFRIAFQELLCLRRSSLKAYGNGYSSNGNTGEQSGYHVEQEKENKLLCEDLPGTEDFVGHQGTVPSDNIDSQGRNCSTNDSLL
Method in brief: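 Assay format: CHO-ADRB2 cells, 18-20hr seeding at 37C/5% CO2, then compound plus 1nM isoproterenol agonist mix for 0.5hr RT. Homogeneous time-resolved fluorescence cAMP detection after 1hr, expressed as 665/615 nm ratio.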
% is set by controls: 0 for no effect and ±100 for the full control effect.

COc1cc(S(=O)(=O)O)c(C)cc1N=Nc1c(O)ccc2cc(S(=O)(=O)O)ccc12
inactive: Potency [2] | Potency [3] | outcome [4] | outcome [5] | Potency [6] | Potency [7] | Potency [8] | Potency [9] | Potency [10] | Potency [11] | Potency [12] | Potency [13]
active: Potency [1] 24.3 µM

CN[C@@H]1[C@H](O)[C@H](NC)[C@H]2O[C@@]3(O)C(=O)C[C@@H](C)O[C@H]3O[C@@H]2[C@H]1O
inactive: Potency [1] | Potency [2] | Potency [3] | outcome [4] | outcome [5] | Potency [6] | Potency [9] | Potency [12] | Potency [13] | Potency [14] | Potency [15]

COc1cc(-c2ccc(N=C=O)c(OC)c2)ccc1N=C=O
inactive: Potency [1] | Potency [2] | Potency [3] | outcome [4] | outcome [5] | Potency [16] | Potency [17] | Potency [7] | Potency [8] | Potency [9] | Potency [10] | Potency [18] | Potency [11] | Potency [19] | Potency [12] | Potency [13] | Potency [20] | Potency [14] | Potency [15]

O=C1c2ccccc2C(=O)c2cc(Cl)ccc21
inactive: activity change, negative = cytotoxicity [1] -4.18% [at 8.39 µM] | activity, positive = activation [2] 3.42% [at 8.39 µM] | activity change [3] -1.12% [at 5.22 µM, stronger effect = higher value] | activation [4] -0.408% [at 6.97 µM] | activation [5] -1.07% [at 5.23 µM] | activation [6] -0.0412% [at 5.99 µM] | activity change, negative = cytotoxicity [17] 3.98% [at 5.99 µM] | activity change, negative = cytotoxicity [7] 0.229% [at 5.99 µM] | activation [9] -0.497% [at 5.99 µM] | activity, negative = inhibition [10] 0.237% [at 5.62 µM] | activation [18] -2.59% [at 7.02 µM] | activity, negative = inhibition [11] -8.9% [at 5.58 µM] | activation [19] -0.206% [at 6.97 µM] | activation [12] -1.41% [at 8.39 µM] | activity change, negative = inhibition [13] -1.91% [at 8.39 µM] | activity change, negative = inhibition [20] -7.09% [at 8.39 µM] | activation [14] 1.23% [at 8.39 µM] | activity change, negative = inhibition [15] -1.19% [at 8.38 µM]

CC1(c2ccccc2)OC(C(=O)O)=CC1=O (stereo not given)
inactive: Potency [1] | Potency [2] | Potency [3] | outcome [4] | outcome [5] | Potency [6] | Potency [17] | Potency [7] | Potency [18] | Potency [11] | Potency [12] | Potency [13] | Potency [20] | Potency [14] | Potency [15]

CCCCCCCCCCCC(=O)Cl
inactive: Potency [1] | Potency [2] | Potency [3] | outcome [4] | outcome [5] | Potency [6] | Potency [17] | Potency [8] | Potency [18] | Potency [19] | Potency [12] | Potency [13] | Potency [20] | Potency [14] | Potency [15]

N#CSCC(=O)O
inactive: Potency [1] | Potency [2] | Potency [3] | outcome [4] | outcome [5] | Potency [6] | Potency [7] | Potency [8] | Potency [9] | Potency [10] | Potency [18] | Potency [11] | Potency [19] | Potency [12] | Potency [13] | Potency [20] | Potency [14] | Potency [15]

CNCCC(Oc1ccccc1OC)c1ccccc1 (stereo not given)
active: Potency [11] 16.3 µM
inactive: Potency [1] | Potency [2] | Potency [3] | outcome [4] | outcome [5] | Potency [6] | Potency [7] | Potency [18] | Potency [19] | Potency [12] | Potency [13] | Potency [14] | Potency [15]

CCOc1cc(OCC)c(C(C)=O)cc1OCC
inactive: Potency [1] | Potency [2] | Potency [3] | outcome [4] | outcome [5] | Potency [6] | Potency [17] | Potency [8] | Potency [9] | Potency [10] | Potency [18] | Potency [11] | Potency [19] | Potency [20] | Potency [14] | Potency [15]

CN1C(=O)CC(c2ccccc2)C1=O (stereo not given)
inactive: Potency [1] | Potency [2] | Potency [3] | outcome [4] | outcome [5] | Potency [16] | Potency [17] | Potency [7] | Potency [8] | Potency [9] | Potency [10] | Potency [18] | Potency [11] | Potency [19] | Potency [12] | Potency [13] | Potency [20] | Potency [15]

C=C(C)c1cccc(C(C)(C)N=C=O)c1
inactive: Potency [1] | Potency [2] | Potency [3] | outcome [4] | outcome [5] | Potency [6] | Potency [17] | Potency [8] | Potency [9] | Potency [10] | Potency [18] | Potency [11] | Potency [19] | Potency [12] | Potency [13] | Potency [15]

CCC1NC(=O)c2cc(S(N)(=O)=O)c(Cl)cc2N1 (stereo not given)
inactive: Potency [1] | Potency [2] | Potency [3] | outcome [4] | outcome [5] | Potency [6] | Potency [17] | Potency [7] | Potency [9] | Potency [10] | Potency [11] | Potency [19] | Potency [13] | Potency [20] | Potency [14]

CCCCC/C=C/CC1CC(=O)OC1=O (stereo not given)
inactive: Potency [1] | Potency [2] | Potency [3] | outcome [4] | outcome [5] | Potency [16] | Potency [17] | Potency [7] | Potency [8] | Potency [9] | Potency [10] | Potency [18] | Potency [11] | Potency [19] | Potency [12] | Potency [13] | Potency [20] | Potency [14] | Potency [15]

C[C@@H](CN1CC(=O)NC(=O)C1)N1CC(=O)NC(=O)C1
inactive: Potency [1] | Potency [2] | Potency [3] | outcome [4] | outcome [5] | Potency [6] | Potency [7] | Potency [8] | Potency [10] | Potency [18] | Potency [11] | Potency [19] | Potency [12] | Potency [13] | Potency [20] | Potency [14] | Potency [15]

N#CCc1ccccc1[N+](=O)[O-]
inactive: Potency [1] | Potency [2] | Potency [3] | outcome [4] | outcome [5] | Potency [16] | Potency [17] | Potency [7] | Potency [8] | Potency [9] | Potency [10] | Potency [18] | Potency [11] | Potency [19] | Potency [12] | Potency [13] | Potency [20] | Potency [14] | Potency [15]

COc1ccc(CN(CCN(C)C)c2ncccn2)cc1
inactive: Potency [1] | Potency [2] | Potency [3] | outcome [4] | outcome [5] | Potency [6] | Potency [7] | Potency [9] | Potency [10] | Potency [18] | Potency [11] | Potency [19] | Potency [12] | Potency [13] | Potency [20] | Potency [14] | Potency [15]
